Unmarked numbers belong to inactive results. Inconclusive results are not listed. Activity calls are given as the source filed them. Unless noted, the call rests on the fitted dose curve; in most records, active means well fitted curve in the direction sought with a large enough effect; inconclusive means small, poorly fitted or top-dose-only effect, or another doubt; inactive means no such curve, though single readings can be large; an effect the other way counts as inactive or inconclusive.

Assay [1] is described as follows: qHTS assay for small molecule disruptors of the mitochondrial membrane potential - 1 hr assay (AID 651754; calls by dose curve; further: potency means the concentration at half of the fitted maximal effect; nearly all actives have a fitted effect of over 35% in size). Particulars: series mostly up to 92.2 µM. A digest of the protocol: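 Read-out: dye fluorescence at 490 nm ex/535 nm em (monomers) and 540 nm ex/590 nm em (aggregates) in HepG2 cells. Compound exposure 1 hr at 37C, followed by 30 min dye loading.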
(Quantitative high-throughput screening tests each substance at several concentrations.)

Assay [2] can be described thus: qHTS assay for small molecule disruptors of the mitochondrial membrane potential - 5 hr assay (AID 651755; calls by dose curve; further: potency means the concentration at half of the fitted maximal effect; nearly all actives have a fitted effect of over 40% in size). The following applies: JC-1-type ratio dye; series mostly up to 92.2 µM. A digest of the protocol: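 Seed HepG2 overnight, add compound, incubate 5 hr at 37C and 5% CO2, stain 30 min with Mito-MPS, then measure monomer (490/535 nm) and aggregate (540/590 nm) fluorescence.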

In assay [3] the target is Peroxisome proliferator-activated receptor alpha (Homo sapiens) (UniProt Q07869). In words: qHTS assay for small molecule agonists of the peroxisome proliferator-activated receptor alpha (PPARalpha) signaling pathway (AID 651778). Further: % of control where 0% means no effect. Particulars: PathHunter PPARalpha complementation, chemiluminescence, 6 h; max response: stronger effect = higher value. Put shortly: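 Cells plated at 2,000/well and held overnight at 37 C, 5% CO2, then compound added by pin tool for 6 hr; after PathHunter detection reagent and 60 min at room temperature, chemiluminescence from enzyme complementation was read.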

In assay [4] the target is Nuclear receptor ROR-gamma (Homo sapiens) (UniProt P51449). In words: qHTS assay for small molecule antagonists of the retinoid-related orphan receptor gamma (ROR-gamma) signaling pathway (AID 651802).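 Further: CHO cells with doxycycline-induced ROR-gamma expression; luciferase reporter luminescence driven by ROR response element; on the % scale 0 is the no-effect control and ±100 the full control effect; nearly all actives have a fitted effect of over 60% in size.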 The following applies: ROR-gamma antagonist cell reporter assay; series mostly up to 92.2 µM. A digest of the protocol:
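Luciferase read-out: ONE-Glo luminescence after 30 min at room temperature, following 16hr doxycycline induction at 37C, 5% CO2 of CHO cells with TET-inducible ROR and RORE-LUC reporter; decreased luminescence = reduced reporter activity.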

The nature of assay [5]: qHTS assay for environmental chemicals that activate the Aryl hydrocarbon Receptor (AhR) signaling pathway (AID 651777). Further: % of control where 0% means no effect; nearly all actives have a fitted effect of over 15% in size. Particulars: 1A2-DRE human hepatoma cells, luciferase, 24 h; stronger effect = higher value. Put shortly:
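Induction of CYP1A2 transcription through AhR is detected by luciferase in 1A2-DRE hepatoma cells. Compounds or DMSO act for 24 hr at 37 C before a 30 min One-Glo step at room temperature.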

The target in assay [6] is Tyrosine-protein kinase Yes (Homo sapiens) (UniProt P07947). In words: qHTS for small molecule inhibitors of Yes1 kinase: Primary Screen (AID 686947).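 Further: plate controls were DMSO with enzyme for no effect and no-enzyme DMSO wells for full effect; nearly all actives have a fitted effect of over 60% in size.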 The following applies: Yes1 kinase biochemical qHTS inhibition; series mostly up to 76.9 µM. A digest of the protocol:
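In this qHTS format, inhibition is expressed relative to DMSO controls with enzyme (maximum) and without enzyme (minimum). The 60 min room-temperature reaction uses 0.1 mM ATP, with ADP detected by luminescence.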

Peroxisome proliferator-activated receptor alpha (Homo sapiens), sequence (Q07869 whole entry, looked up): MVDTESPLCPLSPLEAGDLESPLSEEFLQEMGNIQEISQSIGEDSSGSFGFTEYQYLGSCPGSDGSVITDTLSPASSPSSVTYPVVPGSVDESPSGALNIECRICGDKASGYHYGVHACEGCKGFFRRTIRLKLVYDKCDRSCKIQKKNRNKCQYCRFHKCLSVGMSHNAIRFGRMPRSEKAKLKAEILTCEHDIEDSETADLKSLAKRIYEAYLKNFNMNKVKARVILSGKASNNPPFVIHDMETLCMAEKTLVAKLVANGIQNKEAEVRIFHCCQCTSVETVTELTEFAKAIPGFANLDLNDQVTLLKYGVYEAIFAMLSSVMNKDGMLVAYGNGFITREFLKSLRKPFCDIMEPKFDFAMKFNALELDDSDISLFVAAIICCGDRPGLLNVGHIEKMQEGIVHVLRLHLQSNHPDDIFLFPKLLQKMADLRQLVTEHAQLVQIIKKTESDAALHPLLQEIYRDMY
Tyrosine-protein kinase Yes (Homo sapiens), sequence (P07947 whole entry, looked up): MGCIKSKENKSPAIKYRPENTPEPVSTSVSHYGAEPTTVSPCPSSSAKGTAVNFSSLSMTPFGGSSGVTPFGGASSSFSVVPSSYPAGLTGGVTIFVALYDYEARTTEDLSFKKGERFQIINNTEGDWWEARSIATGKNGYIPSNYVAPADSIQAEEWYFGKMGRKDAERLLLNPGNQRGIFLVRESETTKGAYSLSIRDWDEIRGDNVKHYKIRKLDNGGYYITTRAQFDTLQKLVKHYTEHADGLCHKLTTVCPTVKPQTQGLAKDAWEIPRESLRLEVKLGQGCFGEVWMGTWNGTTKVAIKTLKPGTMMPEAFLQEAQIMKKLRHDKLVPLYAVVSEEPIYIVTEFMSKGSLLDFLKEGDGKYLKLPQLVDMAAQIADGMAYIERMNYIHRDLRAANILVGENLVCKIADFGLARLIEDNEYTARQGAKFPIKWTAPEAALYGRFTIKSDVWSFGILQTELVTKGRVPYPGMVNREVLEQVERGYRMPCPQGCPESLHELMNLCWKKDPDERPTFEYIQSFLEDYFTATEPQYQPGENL
Nuclear receptor ROR-gamma (Homo sapiens), sequence (P51449 whole entry, looked up): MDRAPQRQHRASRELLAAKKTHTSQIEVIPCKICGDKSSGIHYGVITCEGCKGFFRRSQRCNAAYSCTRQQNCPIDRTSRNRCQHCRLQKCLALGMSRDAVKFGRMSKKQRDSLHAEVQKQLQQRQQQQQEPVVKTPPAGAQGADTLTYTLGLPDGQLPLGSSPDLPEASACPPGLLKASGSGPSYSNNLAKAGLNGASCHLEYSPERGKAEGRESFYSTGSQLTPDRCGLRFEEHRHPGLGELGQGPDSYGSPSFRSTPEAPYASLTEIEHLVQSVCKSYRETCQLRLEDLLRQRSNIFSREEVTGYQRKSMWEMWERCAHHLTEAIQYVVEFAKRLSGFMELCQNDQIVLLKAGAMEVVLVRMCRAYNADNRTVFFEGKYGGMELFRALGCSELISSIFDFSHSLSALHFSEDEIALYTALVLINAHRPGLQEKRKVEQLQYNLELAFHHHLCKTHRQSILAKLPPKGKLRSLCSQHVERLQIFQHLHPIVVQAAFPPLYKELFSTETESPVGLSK

Regarding `COc1ccc2cc3[n+](cc2c1OC)CCc1cc2c(cc1-3)OCO2`, the Potency is 21.1 µM (active) in assay [1] and 9.44 µM (active) in assay [2]. Further, the max response in assay [3] was -3.31%. Besides, in assay [4], the Potency entry is “inactive”.

For `Nc1nc(N)c2nc(CNc3ccc(C(=O)NC(CCC(=O)O)C(=O)O)cc3)cnc2n1` (centres undefined), the activation in assay [5] is -4.32%. The max response in assay [3] is -1.16%.

`COc1cc([C@@H]2c3cc4c(cc3[C@H](O)[C@H]3COC(=O)[C@H]23)OCO4)cc(OC)c1OC`: the molecule was classed as inactive in assay [6].

With `CC(=O)CC(c1ccccc1)c1c(O)c2ccccc2oc1=O` (centres undefined), in assay [3], the max response is -0.925%.

Take `Cc1c(-c2ccc(O)cc2)n(Cc2ccc(OCCN3CCCCCC3)cc2)c2ccc(O)cc12`: the call in assay [6] was inactive.
